The list is not random: actives were taken first. Their share in the collection is about 1.3%.
CCT chaperon mod: changes cytosolic chaperonin activity; purified chaperonin ATPase assay, HTRF ADP detection, 30 min; activity change, % (concentration not given with the values), hits read low; actives 0.3% (n = 360,000); AID 651819; in the data active means activity change below about -30%
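ATPase activity: ADP formed was measured by HTRF Transcreener (665/615 nm ratio) after 30 min at 37 deg C with 10 uM ATP. Compounds screened at one 76 uM concentration against 40 or 20 nM TRiC in Tris pH 7.4/KCl/MgCl2/DTT buffer.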
CtBP-E1A inh: inhibitors of CtBP/E1A interaction; AlphaScreen GST-E1A/His-CtBP binding, 1536-well; active compounds read low; activity change, % (concentration not given with the values); actives 0.49% (n = 340,000); AID 651724
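Steps: dispense buffer (Tris pH 8.0, NaCl 300 mM, TCEP 1 mM, BSA, Tween 20); add 5X protein mix (GST-E1A, His-CtBP, 125 nM each); pin 23 nL compound; 2 h at 37 °C, dark; add 5X beads (50 ug/mL); 1 h; read.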
Six1-Eya2 inh: inhibitors of human Six1/Eya2 interaction. Q15475+O00167. AlphaScreen GST-Six1/His-Eya2 binding, biochemical; active compounds read low. activity change, % (concentration not given with the values). actives 0.56% (n = 360,000). AID 651725
Target sequence (O00167 whole entry, looked up): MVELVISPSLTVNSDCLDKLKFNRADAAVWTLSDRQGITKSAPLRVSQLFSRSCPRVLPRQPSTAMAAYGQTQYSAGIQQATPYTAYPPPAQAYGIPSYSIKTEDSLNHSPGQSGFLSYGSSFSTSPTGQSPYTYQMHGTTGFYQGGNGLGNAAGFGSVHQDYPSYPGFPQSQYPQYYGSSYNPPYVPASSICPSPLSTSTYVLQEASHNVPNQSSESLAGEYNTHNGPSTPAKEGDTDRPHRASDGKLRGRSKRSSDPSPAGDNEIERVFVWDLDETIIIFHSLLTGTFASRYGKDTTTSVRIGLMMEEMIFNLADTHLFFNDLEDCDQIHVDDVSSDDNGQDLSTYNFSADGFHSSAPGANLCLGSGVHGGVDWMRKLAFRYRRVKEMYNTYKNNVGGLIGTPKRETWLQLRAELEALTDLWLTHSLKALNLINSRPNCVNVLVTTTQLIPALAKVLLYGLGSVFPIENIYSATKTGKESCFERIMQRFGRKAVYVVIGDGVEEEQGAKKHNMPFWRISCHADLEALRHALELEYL
Target sequence (Q15475 whole entry, looked up): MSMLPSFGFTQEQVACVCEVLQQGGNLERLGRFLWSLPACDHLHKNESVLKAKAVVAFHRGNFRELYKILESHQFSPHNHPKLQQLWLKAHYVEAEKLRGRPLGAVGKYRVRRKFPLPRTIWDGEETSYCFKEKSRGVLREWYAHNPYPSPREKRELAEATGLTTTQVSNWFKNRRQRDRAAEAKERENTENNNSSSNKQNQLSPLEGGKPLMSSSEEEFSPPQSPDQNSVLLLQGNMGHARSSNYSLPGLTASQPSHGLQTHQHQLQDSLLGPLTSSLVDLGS
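GST-Six1 + His-Eya2 (5X stock: 250/500 nM); Tris pH 8.0, 300 mM NaCl, 0.05% BSA, 0.02% Tween 20; GSH donor/Ni acceptor beads; 1 h 37 °C dark; AlphaScreen readout.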
pAkt inh: blocks phosphorylation of Akt; Neuro2A IGF-stimulated pAkt S473 HTRF, 20 min; active compounds read low; actives 0.32% (n = 360,000); activity change, % for hits at 50 µM; AID 651550; in the data active means activity change below about -80%; inconclusive means mostly about -51% to -80%
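Neuro2A cells in DMEM with 0.5% FBS, overnight at 37 deg C, given compound at single 50 µM final, then IGF (6 nM final) for 20 min at 37 deg C. Lysed; phospho-Akt Ser473 by HTRF after 24 h, 665/615 ratio.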
A number is an active result; n = inactive; u = inconclusive; x = not tested or not shown. Unless noted, no stated cut-off is given here; in the data, active means activity change below about -65%; inconclusive means mostly about -30% to -63%; inactive means weaker than that.

SMILES	CCT chaperon mod	CtBP-E1A inh	Six1-Eya2 inh	pAkt inh
CCCc1nnc(NC(=O)C2CCN(C(=O)c3ccco3)CC2)s1	n	n	n	n
Cc1nnc(SCC(=O)c2c(N)n(C)c(=O)n(C)c2=O)[nH]c1=O	n	-72.7	u	n
COc1ccc(-c2csc(C3=C(O)CN(C(C)C)C3=N)n2)cc1OC	n	-77	u	n
CCOC(=O)C1=C(CS(=O)(=O)c2ccc(F)cc2)NC(=O)NC1c1cc(OC)c(O)c(OC)c1 (stereo not given)	n	n	n	n
CC1CC(C)CN(C(=O)c2ccc3c(c2NCCO)C(=O)c2ccccc2C3=O)C1 (stereo not given)	n	u	-70.0	n
O=C1/C(=C/c2cccs2)SC(=S)N1CCCC(=O)N(CCO)c1ccccc1	n	n	n	n
O=C(c1ccco1)N1CCN(C(=O)c2cnn(-c3ccc(Cl)cc3)c2C2CCNCC2)CC1	n	n	n	n
CSCCC(NC(=O)c1cc(C)oc1C)C(=O)O (stereo not given)	n	n	n	x
N=C(N)c1ccc(N=Nc2c(O)ccc3c2[nH]c2ccccc23)cc1	n	-66.5	u	n
COc1ccc2cc(C(=O)N/N=C/c3cc(OC)c(OC)c(OC)c3)[nH]c2c1	n	u	u	n
O=C(CCS(=O)(=O)c1ccc(F)cc1)Nc1nc(-c2ccccn2)cs1	n	x	-76	x
CCN(CC)S(=O)(=O)c1cccc(C(=O)N/N=C(\C)c2ccc(O)cc2O)c1	n	u	-66.5	n
NS(=O)(=O)c1ccc(N=Nc2ccc(O)c3ncccc23)cc1	n	x	-96.9	n
CC1(C(=O)NCc2ccccc2)CSCC(=O)N1Cc1ccco1 (stereo not given)	x	n	n	n
Cc1cccc(CC(=O)N2CCC(n3nccc3NC(=O)C3CC3)CC2)c1	-56	n	n	n
Cc1ccc(Nc2c(-c3ccccn3)nc3ccc(C)cn23)cc1	n	x	-93.0	n
COc1ccc(-c2cc(C(F)(F)F)c(C#N)c(SCC(=O)Nc3ccccc3C#N)n2)cc1	-45.3	n	u	n
O=C(CN(C(=O)C1CSC(=O)C1)c1cccc(F)c1)NCc1ccc2c(c1)OCO2 (stereo not given)	n	n	n	n
Cc1cc(C)nc(N/N=C/c2cc(Br)ccc2O)n1	n	-81.1	u	n
N/C(=N\OC(=O)c1ccccc1)c1cccnc1	n	x	n	n
Cc1nc(N)sc1-c1csc(Nc2ncccn2)n1	n	n	u	n
CC1=C/C(=N\Nc2ccccc2[N+](=O)[O-])CC(C)(C)C1	n	-68	-69	n
COc1ccc(CC(=O)Nc2cccc(-c3nnc(-c4ccccc4)o3)c2)cc1OC	n	n	n	n
O=C1CSC(=S)N1N=C1CCCCCC1	n	n	-80	n
Cc1ccc(C2(CCNCc3ccc(N(C)C)cc3)CCOC(C(C)C)C2)cc1 (stereo not given)	n	u	u	n
SMILES	CCT chaperon mod	CtBP-E1A inh	Six1-Eya2 inh	pAkt inh
Cc1ccc(C(=O)Nc2ccon2)cc1S(=O)(=O)N1CCCCCC1	n	n	n	n
CC1Cc2ccccc2N1NC(=O)c1ccc(Cl)c(S(N)(=O)=O)c1 (stereo not given)	n	n	-85.5	n
Cc1nc(N2CCN(C)CC2)[nH]c(=O)c1Cc1cccc2ccccc12	n	n	n	n
CN1CCN(C(c2ccccn2)c2cc(Cl)c3cccnc3c2O)CC1 (stereo not given)	n	x	-89.3	n
O=C(Nc1ccon1)c1ccc(S(=O)(=O)N2CCCCCC2)cc1	n	n	n	-115.9%
COC(=O)C1CCN(C2CN(Cc3ccc(F)cc3)S(=O)(=O)C2)CC1 (stereo not given)	n	n	n	n
Cc1noc(C)c1CSc1nnc(C)c(=O)[nH]1	n	n	n	-108.0%
N#CC1=C(N)OC2=C(C(=O)CC(c3ccco3)C2)C1c1ccc(OCc2c(F)cccc2Cl)cc1 (stereo not given)	n	n	n	-112.2%
O=C(CCS(=O)(=O)c1ccccc1)Nc1ccccn1	n	n	n	n
COc1ccc(OCC(O)CN2CCc3ccccc3C2)cc1 (stereo not given)	n	n	n	n
CC(C)C(=O)N1CCCC1(C)C(=O)NCc1ccc(Cl)cc1 (stereo not given)	n	n	n	n
COc1cccc(NC(=O)CCN2C(=O)C3CC=CCC3C2=O)c1 (stereo not given)	n	n	n	n
Cc1ccc(Nc2c(-c3ccccn3)nc3cc(C)ccn23)cc1	n	-93.1	-81.5	n
O=C(Nc1ccccc1Br)c1cc[n+]([O-])cc1	n	n	n	n
COc1cccc(C2c3[nH]c4ccccc4c3C[C@H]3C(=O)N(c4ccccc4C(=O)NCCCN4CCOCC4)C(=O)N23)c1 (stereo not given in full)	n	n	n	n
Cc1c(C(=O)N2CCOCC2)c(S(=O)(=O)Nc2ccccc2)c(C)n1C	-53.4	x	n	x
CCC(c1nnnn1-c1ccc2c(c1)OCCO2)N1CCN(c2ccc(F)cc2)CC1 (stereo not given)	n	n	n	n
O=C(Nc1nc2c(Br)cccc2s1)C1CC1	n	n	n	n
CCn1nnnc1SCC(=O)c1ccc2c(c1)OCCO2	n	n	n	-104.3%
COCCCN(Cc1cccs1)S(=O)(=O)c1csc(C(N)=O)c1	n	x	n	n
O=C(Nc1ccccc1C(=O)O)c1cc(S(=O)(=O)NCc2ccccc2)ccc1Cl	-60	n	n	n
Cc1ccc(Nc2nc3ccccc3n3cnnc23)cc1Cl	-50	n	n	n
Cc1c(C(=O)c2ccccc2)c2ccccn2c1CCc1ccccn1	-69.9	n	n	n
S=c1[nH]nc(COc2ccccc2)n1C1CCCCC1	n	n	n	-101%
CN(CC(=O)Nc1ccc(Cl)cc1)C(=O)C1CCCC1	n	n	n	n
SMILES	CCT chaperon mod	CtBP-E1A inh	Six1-Eya2 inh	pAkt inh
CC(C)NC(=O)C1(C)CCCN1C/C=C/c1ccccc1 (stereo not given)	n	n	n	n
O=C(CSc1nnc(-c2ccncc2)n1Cc1ccccc1)NC1CCCc2ccccc21 (stereo not given)	n	u	n	n
Cc1ccc(CSc2nnc(-c3ccc(NS(=O)(=O)c4ccccc4)cc3)o2)cc1	n	n	n	n
Cc1nnc(SCc2cccs2)[nH]c1=O	n	n	n	n
COc1ccc2cc(C(=O)N3CCN(Cc4ccc5c(c4)OCO5)CC3)[nH]c2c1	n	-97	n	n
COCCCNC(=S)N1CCC(C(=O)c2ccc(Cl)cc2)CC1	n	n	n	n
O=C1CCCC/C1=C/Nc1ccc(S(=O)(=O)Nc2ncccn2)cc1	n	n	n	-120.0%
CCSc1nnc(NC(=O)c2ccc3ccccc3n2)s1	n	n	n	-94.7%
Oc1ccc(O)c(C=NNC(=S)NC2CC3CC2C2C=CCC32)c1 (stereo not given)	n	n	u	n
COc1ccc(CCN(C)C2CCCN(C(=O)CCC(F)(F)F)C2)cc1OC (stereo not given)	n	n	n	n
CCN(CC(=O)Nc1c(F)cccc1F)C(=O)CCNC(=O)c1ccco1	n	n	n	n

Screening results from PubChem BioAssay.
